# Assay results reported in PubChem BioAssay AID1970 (National Center for Advancing Translational Sciences (NCATS), 2009).
# Records with an inconclusive call do not appear. Active and inactive are the calls of the source. Calls come from the whole dose curve; as a rule, active = well fitted inhibition curve with a large enough effect; inconclusive = small, poorly fitted or top-dose-only effect; inactive = flat fitted curve, though single readings scatter.
# Target: Dual specificity protein kinase CLK4 (Homo sapiens) (UniProt Q9HAZ1)
# Sequence (Q9HAZ1 whole entry, looked up): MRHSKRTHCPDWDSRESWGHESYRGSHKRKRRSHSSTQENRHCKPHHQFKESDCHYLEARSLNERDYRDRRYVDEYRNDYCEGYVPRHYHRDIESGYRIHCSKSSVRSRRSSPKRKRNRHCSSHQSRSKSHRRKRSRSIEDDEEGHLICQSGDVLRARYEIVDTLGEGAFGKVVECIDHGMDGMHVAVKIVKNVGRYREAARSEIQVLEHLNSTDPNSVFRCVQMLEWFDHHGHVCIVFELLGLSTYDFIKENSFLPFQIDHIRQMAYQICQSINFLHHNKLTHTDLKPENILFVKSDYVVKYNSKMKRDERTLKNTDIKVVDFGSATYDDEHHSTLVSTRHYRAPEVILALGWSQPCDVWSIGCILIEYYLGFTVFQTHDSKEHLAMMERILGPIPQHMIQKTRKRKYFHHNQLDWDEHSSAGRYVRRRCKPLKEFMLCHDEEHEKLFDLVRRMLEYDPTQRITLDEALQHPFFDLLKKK
# Test: Confirmation Assay for Inhibitors of CDC-like Kinase 4 (Kinase-Glo Assay)
# Settings: recombinant Clk4, Kinase-Glo ATP depletion luminescence
# Method: NIH Molecular Libraries Probe Production Centers Network [MLPCN] NIH Chemical Genomics Center [NCGC] MLPCN Grant: 1R03MH084827-01 Assay Submitter (PI): Tom Misteli NCGC Assay Overview: Clk4 (Invitrogen, cat# PV3839) was assayed using ATP and the RS repeat peptide (AnaSpec cat # 61722) as substrates. Following the Clk4 reaction, the remaining ATP levels were detected using Promega Kinase-Glo technology wherein the remaining ATP from the kinase reaction is detected using Ultra-Glo luciferase and D-luciferin which generates a bioluminescence signal from the ATP.
# NCGC Assay Protocol Summary: Two uL/well of substrate-buffer solution (100 uM RS peptide, 1 uM ATP, 25 mM Tris pH7.5, 10 mM MgCl2, 0.5 mM EGTA, 2.5 mM DTT, 0.01% Triton X-100 final concentration) was dispensed into 1536-well, assay plates (Greiner, solid white medium-binding plates) with Aurora Discovery BioRAPTR Flying Reagent Dispenser (FRD; Beckton-Dickenson). Using a Kalypsys pin tool equipped with a 1536-pin tool, 23 nL of compound solution was transferred to the assay plate. […] Luminescence was detected with the ViewLux plate reader (Perkin Elmer, Waltham, MA) after 5 min incubation using a 5 second exposure time and 2x binning.
structure (smiles),measurement,value
COc1ccc2c(c1)[nH]c1c(C)nccc12,Potency,67.1 nM (active)
